According to PubChem BioAssay (NCATS):
Values joined by “and” are separate entries in the source; they are usually repeats but may differ in a detail not shown here. Equal values may be shown once. Results filed as inconclusive are left out. Active and inactive are the calls of the source. Calls come from the whole dose curve; as a rule, active = well fitted curve in the direction sought with a large enough effect; inconclusive = small, poorly fitted or top-dose-only effect, or another doubt; inactive = no such curve, though single readings can be large; an effect the other way counts as inactive or inconclusive.
% is set by controls: 0 for no effect and ±100 for the full control effect.

Each molecule was assayed against ATP-dependent 6-phosphofructokinase (Trypanosoma brucei brucei) (UniProt O15648) (assay: qHTS Assay to Find Inhibitors of T. brucei phosphofructokinase: hit validation (AID 492961;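 note: luminescence reports ADP formed as PFK phosphorylates fructose-6-phosphate with ATP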)). Conditions: T. brucei PFK, ADP-Glo luminescence; series mostly up to 51.4 µM; activity change, negative = inhibition: at the top concentration.
Chain of ATP-dependent 6-phosphofructokinase (Trypanosoma brucei brucei) (O15648 whole entry, looked up): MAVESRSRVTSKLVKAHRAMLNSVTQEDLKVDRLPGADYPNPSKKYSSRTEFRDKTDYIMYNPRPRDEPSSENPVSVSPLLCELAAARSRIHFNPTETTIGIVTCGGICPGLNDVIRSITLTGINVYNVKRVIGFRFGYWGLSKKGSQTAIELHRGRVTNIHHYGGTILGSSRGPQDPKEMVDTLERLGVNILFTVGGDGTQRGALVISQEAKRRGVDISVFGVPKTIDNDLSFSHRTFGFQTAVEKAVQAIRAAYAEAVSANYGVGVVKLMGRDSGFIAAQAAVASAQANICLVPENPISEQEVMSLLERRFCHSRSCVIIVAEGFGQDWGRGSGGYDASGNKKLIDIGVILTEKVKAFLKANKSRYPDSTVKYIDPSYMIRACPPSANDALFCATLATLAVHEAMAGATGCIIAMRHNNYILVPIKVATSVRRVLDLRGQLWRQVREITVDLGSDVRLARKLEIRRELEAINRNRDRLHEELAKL
Summary of the method: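 Measures ADP output of PFK (1.25 nM) at 0.1 mM ATP, 0.5 mM F6P, pH 8.0 TEA buffer with 5 mM MgCl2. No-enzyme wells define full inhibition; uninhibited enzyme wells define zero.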
Nc1[nH]c(=O)ncc1F was tested, and the “activity change, negative = inhibition” value was -1.9% [at 24.3 µM] (inactive). In the case of CCCCCCNC(=O)n1cc(F)c(=O)[nH]c1=O, the “activity change, negative = inhibition” value is reported as 8.43% (inactive). CNCC[C@H](Oc1cccc2ccccc12)c1cccs1 was tested, and the “activity change, negative = inhibition” value was -2.57% (inactive). For CCN(C)C(=O)Oc1cccc([C@H](C)N(C)C)c1, the “activity change, negative = inhibition” value was 0% (inactive). With CCOC(=O)c1ccc(OC(=O)CCCCCN=C(N)N)cc1 the “activity change, negative = inhibition” value was 6.85% [at 24.3 µM] (inactive). With O=C(O)c1cc(=O)[nH]c(=O)[nH]1 the “activity change, negative = inhibition” value was -1.25% (inactive). With CCCCOc1ccc(CC(=O)NO)cc1 the “activity change, negative = inhibition” value was 6.95% [at 24.3 µM] (inactive). O=P(O)(O)C(O)(Cc1cccnc1)P(=O)(O)O was tested, and the “activity change, negative = inhibition” value was -3.22% (inactive). C#CCN[C@@H]1CCc2ccccc21 was tested, and the “activity change, negative = inhibition” value was -11.7% (inactive). In the case of COc1cc2c(Nc3ccc(Br)cc3F)ncnc2cc1OCC1CCN(C)CC1, the “activity change, negative = inhibition” value is reported as 1.87% (inactive). In the case of COc1cc(NS(=O)(=O)c2ccc(N)cc2)nc(OC)n1, the “activity change, negative = inhibition” value is reported as -1.29% [at 24.3 µM] (inactive). For CC(N)C12CC3CC(CC(C3)C1)C2 (stereo not given), the “activity change, negative = inhibition” value was -9.46% (inactive). With Nc1ccc(S(=O)(=O)Nc2ccccn2)cc1 the “activity change, negative = inhibition” value was 1.76% [at 24.3 µM] (inactive). For Cc1ccnc2c1NC(=O)c1cccnc1N2C1CC1, the “activity change, negative = inhibition” value was -6.12% (inactive). In the case of CCOc1cc(N)c(Cl)cc1C(=O)NCC1CN(Cc2ccc(F)cc2)CCO1 (stereo not given), the “activity change, negative = inhibition” value is reported as -18.4% (inactive). With CN(C)CCc1c[nH]c2ccc(CS(=O)(=O)N3CCCC3)cc12 the “activity change, negative = inhibition” value was -7.42% (inactive). CCOC(=O)[C@H](CCc1ccccc1)N[C@H]1CS[C@H](c2cccs2)CN(CC(=O)O)C1=O was tested, and the “activity change, negative = inhibition” value was 0.108% (inactive). CN1CCCC(n2nc(Cc3ccc(Cl)cc3)c3ccccc3c2=O)CC1 (stereo not given) was tested, and the “activity change, negative = inhibition” value was 15.1% (inactive).

What follows are molecules tested against Ubiquitin carboxyl-terminal hydrolase 1 (Homo sapiens) (UniProt O94782) (assay: Inhibitors of USP1/UAF1: Pilot qHTS (AID 504865; note: nearly all actives have a fitted effect of over 35% in size; note: potency is the fitted concentration of half-maximal effect;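 for activity change, negative = inhibition: rhodamine fluorescence freed from ubiquitin-rhodamine substrate followed over time; top concentration of the series differs between compounds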)). Conditions: purified USP1/UAF1, Ub-rhodamine cleavage fluorescence; series mostly up to 114 µM; activity change, negative = inhibition: at the top concentration.
Chain of Ubiquitin carboxyl-terminal hydrolase 1 (Homo sapiens) (O94782 whole entry, looked up): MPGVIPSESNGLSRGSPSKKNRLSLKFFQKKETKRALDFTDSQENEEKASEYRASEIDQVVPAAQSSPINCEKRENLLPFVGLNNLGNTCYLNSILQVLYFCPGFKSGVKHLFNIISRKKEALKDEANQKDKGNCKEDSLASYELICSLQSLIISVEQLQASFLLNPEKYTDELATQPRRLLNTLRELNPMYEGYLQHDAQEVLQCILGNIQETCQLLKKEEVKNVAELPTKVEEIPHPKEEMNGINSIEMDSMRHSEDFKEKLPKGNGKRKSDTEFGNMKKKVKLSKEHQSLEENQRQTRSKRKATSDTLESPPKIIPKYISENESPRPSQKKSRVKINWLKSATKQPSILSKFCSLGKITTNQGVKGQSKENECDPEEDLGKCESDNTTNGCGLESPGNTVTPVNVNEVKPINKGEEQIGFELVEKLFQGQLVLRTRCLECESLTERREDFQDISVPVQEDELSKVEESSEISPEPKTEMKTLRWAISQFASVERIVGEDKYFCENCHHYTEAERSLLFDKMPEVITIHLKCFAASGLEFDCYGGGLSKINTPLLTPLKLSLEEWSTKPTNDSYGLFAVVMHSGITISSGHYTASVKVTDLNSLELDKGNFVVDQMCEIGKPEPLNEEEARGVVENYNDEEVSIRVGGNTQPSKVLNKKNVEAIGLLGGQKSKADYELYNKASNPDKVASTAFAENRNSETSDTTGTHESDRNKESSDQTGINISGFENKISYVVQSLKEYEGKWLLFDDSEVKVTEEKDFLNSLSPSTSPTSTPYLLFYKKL
Summary of the method: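 USP1/UAF1 complex (1nM) preincubated with compound 15 min at room temperature, then Ub-Rho substrate (150nM final) added. Fluorescence read kinetically at 480/540 nm, 6 reads every 60 seconds. Buffer: 50mM HEPES pH 7.8, 0.5mM EDTA, 0.1 mg/ml BSA, 1mM TCEP, 0.01% Tween-20.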
With Nc1[nH]c(=O)ncc1F the “activity change, negative = inhibition” value was -12.9% [at 54.9 µM] (inactive). For CCCCCCNC(=O)n1cc(F)c(=O)[nH]c1=O, the “activity change, negative = inhibition” value was -8.47% (inactive). In the case of CNCC[C@H](Oc1cccc2ccccc12)c1cccs1, the “activity change, negative = inhibition” value is reported as -14.4% (inactive). In the case of CCN(C)C(=O)Oc1cccc([C@H](C)N(C)C)c1, the “activity change, negative = inhibition” value is reported as -5.6% (inactive). For O=S(=O)(O)CCS, the Potency was “inactive”. Nc1nc(=S)c2[nH]cnc2[nH]1 was tested, and the “activity change, negative = inhibition” value was -0.314% (inactive). For CN(C)c1ccc(C(=C2C=CC(=[N+](C)C)C=C2)c2ccc(N(C)C)cc2)cc1, the Potency was 20 µM (active) and 22.4 µM (active). With CCOC(=O)c1ccc(OC(=O)CCCCCN=C(N)N)cc1 the Potency was “inactive”. With COC(=O)Nc1nc2ccc(S(=O)c3ccccc3)cc2[nH]1 (stereo not given) the “activity change, negative = inhibition” value was -16.6% (inactive). In the case of O=C(O)c1cc(=O)[nH]c(=O)[nH]1, the “activity change, negative = inhibition” value is reported as -2.68% (inactive). With CC(=O)CC(c1ccccc1)c1c(O)c2ccccc2oc1=O (stereo not given) the “activity change, negative = inhibition” value was -9.17% (inactive). In the case of CCCCOc1ccc(CC(=O)NO)cc1, the “activity change, negative = inhibition” value is reported as 7.23% [at 54.9 µM] (inactive). O=P(O)(O)C(O)(Cc1cccnc1)P(=O)(O)O was tested, and the “activity change, negative = inhibition” value was -1.96% (inactive). For C#CCN[C@@H]1CCc2ccccc21, the “activity change, negative = inhibition” value was -2.38% (inactive). With COc1cc2c(Nc3ccc(Br)cc3F)ncnc2cc1OCC1CCN(C)CC1 the “activity change, negative = inhibition” value was -7.08% (inactive). For Cc1ncc([N+](=O)[O-])n1CCO, the Potency was “inactive”. With Cc1nnc(NS(=O)(=O)c2ccc(N)cc2)s1 the Potency was “inactive”. With NNC(=O)c1ccncc1 the “activity change, negative = inhibition” value was 8.01% [at 54.9 µM] (inactive). COc1ccc2cc3[n+](cc2c1OC)CCc1cc2c(cc1-3)OCO2 was tested, and the Potency was “inactive”. COc1cc(NS(=O)(=O)c2ccc(N)cc2)nc(OC)n1 was tested, and the “activity change, negative = inhibition” value was 9.4% [at 54.9 µM] (inactive). In the case of CC(N)C12CC3CC(CC(C3)C1)C2 (stereo not given), the “activity change, negative = inhibition” value is reported as -6.33% (inactive). With Nc1ccc(S(=O)(=O)Nc2ccccn2)cc1 the “activity change, negative = inhibition” value was -5.02% [at 54.9 µM] (inactive). With O=S(=O)(c1cccc2cnccc12)N1CCCNCC1 the “activity change, negative = inhibition” value was -2.56% (inactive). With Cc1ccnc2c1NC(=O)c1cccnc1N2C1CC1 the “activity change, negative = inhibition” value was -4.42% (inactive). With COc1nc(N)nc2c1ncn2[C@@H]1O[C@H](CO)[C@@H](O)[C@@H]1O the Potency was 22.4 µM (active). For CCOc1cc(N)c(Cl)cc1C(=O)NCC1CN(Cc2ccc(F)cc2)CCO1 (stereo not given), the “activity change, negative = inhibition” value was -12.2% (inactive). CN(C)CCc1c[nH]c2ccc(CS(=O)(=O)N3CCCC3)cc12 was tested, and the “activity change, negative = inhibition” value was -4.99% (inactive). For COc1c(N2CCNC(C)C2)c(F)cc2c(=O)c(C(=O)O)cn(C3CC3)c12 (stereo not given), the “activity change, negative = inhibition” value was -5.94% (inactive). In the case of N=C(N)c1ccc(OCCCCCOc2ccc(C(=N)N)cc2)cc1, the “activity change, negative = inhibition” value is reported as -4.1% (inactive). CCOC(=O)[C@H](CCc1ccccc1)N[C@H]1CS[C@H](c2cccs2)CN(CC(=O)O)C1=O was tested, and the “activity change, negative = inhibition” value was -9.74% (inactive). For CN1CCCC(n2nc(Cc3ccc(Cl)cc3)c3ccccc3c2=O)CC1 (stereo not given), the “activity change, negative = inhibition” value was -10.1% (inactive). For CCc1cc(C(N)=S)ccn1, the Potency was “inactive”. COc1ccc2c(c1)c(CC(=O)OCC(=O)O)c(C)n2C(=O)c1ccc(Cl)cc1 was tested, and the “activity change, negative = inhibition” value was -12.6% [at 54.9 µM] (inactive). With CC(C)(C)C(=O)OCOP(=O)(COCCn1cnc2c(N)ncnc21)OCOC(=O)C(C)(C)C the “activity change, negative = inhibition” value was -2.11% (inactive). O=C(N[C@H](CO)[C@H](O)c1ccc([N+](=O)[O-])cc1)C(Cl)Cl was tested, and the “activity change, negative = inhibition” value was 7.67% (inactive). In the case of Cc1noc(NS(=O)(=O)c2ccc(N)cc2)c1C, the Potency is reported as “inactive”. In the case of O=C(O)c1cccnc1, the Potency is reported as “inactive”.
